Experimental findings from PubChem BioAssay (EPA / NIEHS) are described below.

Molecules are shown by their SMILES. Where “and” joins values, the source holds several entries; their conditions need not be identical. Equal values may be shown once. Calls of active or inactive are those of the source. The calls were made as follows: active = hit-call score of the fitted dose curve at least 0.9, where 1 is the maximum; inactive = score below 0.9.

Read-out in the experiment: Plasminogen Activator Inhibitor-1 (PAI1), SERPINE1 (gene 5054)
Nature of the experiment: BSK_BF4T_PAI1: BioMAP Diversity Plus: BF4T Assay for Plasminogen Activator Inhibitor-1 (PAI1) Biomarker Activity (AID 2284273). Conditions: primary human bronchial epithelial cells with fibroblasts. The method, then:
BSK_BF4T is a cell-based, multiplexed-readout assay that uses bronchial epithelial cells and dermal fibroblasts, a human vascular primary cell, with measurements taken at 24 hours after chemical dosing in a microplate: 96-well plate.BSK_BF4T_PAI1 is an assay component measured in the BSK_BF4T assay. It measures PAI-1 antibody related to regulation of gene expression using ELISA technology.Data from the assay component BSK_BF4T_PAI1 was analyzed at the endpoint, BSK_BF4T_PAI1, in the positive analysis fitting direction relative to DMSO as the negative control and baseline of activity. Using a type of binding reporter, gain or loss-of-signal activity can be used to understand protein changes. To generalize the intended target to other relatable targets, this assay endpoint is annotated to the 'cytokine' intended target family, where the subfamily is 'plasmogen activator inhibitor'.
The levels of cell surface (or secreted, indicated by the prefix "s") biomarker endpoints were measured by ELISA. Overt cytotoxicity to cells in confluent adherent cultures (all systems other than the BT system) was assessed by measuring total protein levels using sulforhodamine B (SRB) staining in parallel cultures at the time of biomarker measurements, indicated as SRB endpoints. For proliferation assays for adherent cell types, individual cell types are cultured at sub-confluence and relative cell numbers quantified by SRB staining at time points optimized for each system (48 h: 3C and CASM3C systems; 72 h: BT and HDF3CGF systems; 96 h: SAg system). SRB was performed by staining cells with 0.1% SRB after fixation with 10% TCA and reading wells at 560 nm.Viability and proliferation of PBMC (T cells) was quantified by Alamar Blue reduction for the SAg and BT systems. For PBMC viability (referred to as PBMC Cytotoxicity within the assay endpoint names), cells were plated (75,000/well in a 96-well plate) and then chemical samples added for 1 h before addition of activators, SEB and TSST-1 (20 ng/mL final concentration each). Cells were incubated for 90 h. Then, Alamar Blue (20 uL/well) (Invitrogen, Cat DAL1100) was added for 6 h, and the plates were read with a fluorescence microplate reader at 546/580 nm (excitation/emission). For PBMC proliferation, cells were plated and activated as above but incubated for only 16 h prior to addition of Alamar Blue. Plates were read after 6 h.
As for `C=CC(=O)OCCC(F)(F)C(F)(F)C(F)(F)C(F)(F)C(F)(F)C(F)(F)C(F)(F)C(F)(F)F`, the outcome was inactive.

In the case of `O=P(O)(O)CCC(F)(F)C(F)(F)C(F)(F)C(F)(F)C(F)(F)C(F)(F)C(F)(F)C(F)(F)F`, the result was inactive.

What is called AC50 is the concentration giving half of the maximal activity seen. Take `O=C(CC(=O)C(F)(F)C(F)(F)C(F)(F)F)c1cccs1`: the AC50 was 16.9 µM (active) and 15.5 µM (active).

As for `CN(Cc1cnc2nc(N)nc(N)c2n1)c1ccc(C(=O)N[C@@H](CCC(=O)O)C(=O)O)cc1`, the result was inactive.

For `O=P(O)(O)CCC(F)(F)C(F)(F)C(F)(F)C(F)(F)C(F)(F)C(F)(F)F`, the result was inactive.

For `O=S(=O)(O)C(F)(F)C(F)(F)C(F)(F)C(F)(F)C(F)(F)C(F)(F)C(F)(F)C(F)(F)C(F)(F)C(F)(F)F`, the result was inactive.

Turning to `O=C(O)CCC(F)(F)C(F)(F)C(F)(F)C(F)(F)C(F)(F)F`, the outcome was inactive.

For the molecule `CN(CCO)S(=O)(=O)C(F)(F)C(F)(F)C(F)(F)C(F)(F)C(F)(F)C(F)(F)C(F)(F)C(F)(F)F`, the result was inactive.

Take `OCC(F)(F)C(F)(F)C(F)(F)C(F)(F)C(F)(F)C(F)(F)C(F)(F)C(F)(F)C(F)(F)C(F)(F)C(F)(F)F`: the result was inactive.

`O=C(O)C(F)(F)OC(F)(F)C(F)(F)OC(F)(F)C(F)(F)OC(F)(F)C(F)(F)C(F)(F)C(F)(F)F`: the AC50 is 19.1 µM (active) and 16.2 µM (active).

With `O=C(O)CCC(F)(F)C(F)(F)C(F)(F)C(F)(F)C(F)(F)C(F)(F)F`, the outcome was inactive.
